# Measured values published in PubChem BioAssay AID602274 (Sanford-Burnham Center for Chemical Genomics, 2012).
# Hit rate of the full screen: of about 360,000 compounds, about 160 (0.044%) were called active. Cut-off read from the data, not from the text of the source: active = survival enhancement above about 18%; inactive = the rest. What follows is part of a selection rich in actives, with near analogues and random picks from the rest.
# Assay: compounds raising survival of dissociated human iPSCs – cell-based, ATPlite luminescence, primary screen (AID 602274);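 note: cells exposed to compounds for 16 hours before the ATP read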
# Details: hiPSC single-cell survival, at 20 µM, stronger effect = higher value, 100% = ROCK inhibitor wells, 0% = DMSO
row,Structure (SMILES),survival enhancement
1,CC(C)(C)NC(=O)Cn1nnc(-c2ccccc2Cl)n1,1% (inactive)
2,Cc1ccc(C(=O)N/C(=C\c2ccco2)C(=O)NC2CCS(=O)(=O)C2)cc1 (centres undefined),-0.5% (inactive)
3,Cc1ccc2c(c1)nnc1nnc(SCC(=O)O)n12,-0.2% (inactive)
4,CCCCNC(=O)CCn1nc(-c2ccc(Cl)cc2)ccc1=O,0% (inactive)
5,Cc1ccc(Nc2c(O)nc[nH]c2=O)cc1C,0.4% (inactive)
6,COC(=O)C1=C(Nc2ccc(C)cc2)C=C(C)C(C(=O)OC)C1c1ccc(F)cc1 (centres undefined),-0.6% (inactive)
7,O=C(NCC(c1ccco1)N1CCc2ccccc2C1)c1ccccc1Cl (centres undefined),-0.3% (inactive)
8,COc1ccc(CCNC(=O)CN2C(=O)COc3ccc(S(=O)(=O)N4CCCC4)cc32)cc1OC,0.4% (inactive)
9,COc1ccc(C(C(=O)NCc2ccccc2)N(Cc2cccs2)C(=O)c2cnccn2)cc1 (centres undefined),6.6% (inactive)
10,O=C(CN1C(=O)c2cccnc2Oc2ccc(Cl)cc21)Nc1ccc(F)cc1,-2% (inactive)
11,CC(C)Oc1ccc(S(=O)(=O)N2CCOCC2)cc1NC(=O)C1CSC2(C)CCC(=O)N12 (centres undefined),-0.5% (inactive)
12,COc1cc(CO)c(C2(CO)CCCC2)cc1OC,3.1% (inactive)
13,C/C(=N\Nc1cccc(C(=O)O)c1)c1ccc2c(c1)Nc1ccccc1S2,-0.6% (inactive)
14,Nc1[nH]c(=S)nc2nc(-c3ccccc3)c(-c3ccccc3)nc12,-2% (inactive)
15,O=C(COC(=O)Cn1cnc2ccccc2c1=O)NCC12CC3CC(CC(C3)C1)C2,-0.2% (inactive)
16,COC(=O)C(C)Sc1ccc2nnc(-c3cccc(F)c3)n2n1 (centres undefined),1.5% (inactive)
17,CCCCN1C(=O)CC(N2CCOCC2)C1=O (centres undefined),1.8% (inactive)
18,NNC(=O)c1cnn(-c2ccccc2)c1C(F)(F)F,-0.5% (inactive)
19,CCOC(=O)C1(Cc2cccc(OC)c2)CCCN(S(=O)(=O)c2cccnc2)C1 (centres undefined),1.2% (inactive)
20,CC(=NCc1ccc2c(c1)OCO2)C1=C(O)c2ccccc2C1=O,2.2% (inactive)

row,Structure (SMILES),survival enhancement
1,Cc1ccc(Cl)c(OCC(=O)N(C)CC(=O)Nc2ccc(N3CCOCC3)cc2)c1,0% (inactive)
2,CCn1c(=S)sc2c(=O)n(CC(=O)Nc3cccc(Br)c3)c(C)nc21,-0.2% (inactive)
3,O=C(CCc1[nH]c2ccccc2c1Sc1ccccc1)N(CCO)CCO,-1% (inactive)
4,COc1ccc(OC)c(CCNC(=O)CCn2ccc3cc(S(=O)(=O)N4CCCC4)ccc32)c1,-0.3% (inactive)
5,COC(=O)[C@@H]1C[C@H]2CC[C@H](O)C[C@H]2N1Cc1ccc(N2CCN(C)CC2)cc1,-2.9% (inactive)
6,COc1ccc(-n2nnnc2SCc2nc(N)nc(N3CCOCC3)n2)cc1,-2.1% (inactive)
7,Cc1ccc(NC(=O)c2cnc(SCC(=O)NCC3CCCO3)n(C)c2=O)cc1 (centres undefined),1.7% (inactive)
8,CCc1nc2ccc(C(=O)Nc3cccc(OC)c3)cn2c1N(CCC(C)C)CCN(C)C,-0.8% (inactive)
9,Cc1c(S(=O)(=O)N2CC(C)CC(C)C2)c(=O)n(C)c(=O)n1C (centres undefined),-0.4% (inactive)
10,COc1ccc(Cl)cc1NC(=O)[C@@H]1CCCN1C(=O)c1cccs1,1.2% (inactive)
11,O=[n+]1c2c(n([O-])c3cc(Br)ccc31)CCC2,3.1% (inactive)
12,COc1ccc(C(C#N)(CC(=O)O)c2cnccn2)cc1OC (centres undefined),27% (active)
13,N#C/C(=C(\O)CCl)c1nnc2n1CCCCC2,2.8% (inactive)
14,COC(=O)C1=NNC2(c3ccc(C)cc3)C(=O)N(c3cccc(C)c3C)C(=O)C12 (centres undefined),1.4% (inactive)
15,CC1(C)COC(c2cccn2Cc2ccccc2Cl)=N1,4.1% (inactive)
16,O=c1[nH]cccc1-c1nc2ccccc2n1Cc1ccc(Cl)cc1,1.9% (inactive)
17,CC(=O)Nc1ccc(S(=O)(=O)Oc2ccc(/C=N/N=C3/NC(=O)C(CC(=O)O)S3)cc2)cc1 (centres undefined),2% (inactive)
18,CC(CCc1ccc(O)cc1)NCc1ccc(Cl)cc1Cl (centres undefined),0.5% (inactive)
19,CC1CCCCC1NC(=O)CCS(=O)(=O)c1cccc2nonc12 (centres undefined),1.2% (inactive)
20,COc1ccc(C(=O)NNC(=O)c2cnccn2)cc1[N+](=O)[O-],-1.9% (inactive)

row,Structure (SMILES),survival enhancement
1,C[C@H](NC(=O)C1CC(=O)N(c2ccc3c(c2)OCCO3)C1)C(=O)N1CCC(C(=O)O)CC1 (some centres undefined),-0.4% (inactive)
2,Cc1nc2ccc(N)nc2nc1C,-2% (inactive)
3,CCN(CC)c1ccc(C(=O)c2cnc(/N=C/N(C)C)s2)cc1,-0.3% (inactive)
4,O=C(NCc1nnc(SCC(=O)N2CCCc3ccccc32)o1)c1ccccc1F,0.9% (inactive)
5,Cc1nc(CNS(=O)(=O)c2ccc(Oc3ccccc3)cc2)cs1,-0.6% (inactive)
6,O=C(Nc1cccc2cccnc12)c1ccc2sc([C@H]3C[C@H](O)[C@@H](CO)O3)nc2c1,-1.8% (inactive)
7,O=C(N/N=C1\CCSC1)c1cc(Cl)ccc1O,1.9% (inactive)
8,Cc1nccn1-c1ccc(NC(=O)[C@H]2O[C@@H](n3cnc4c(N)ncnc43)[C@H](O)[C@@H]2O)cc1,1.4% (inactive)
9,Cc1ccccc1C(OCCN(C)C)C1CCCCC1 (centres undefined),-3.9% (inactive)
10,O=C(CNCCC1=CCCCC1)Nc1ccccc1N1CCCCCC1,-0.7% (inactive)
11,CN(C)S(=O)(=O)c1ccc(N2CCCC2)c(C(=O)Nc2ccc(Br)cc2F)c1,-0.6% (inactive)
12,N#C/C(=C/c1cccc([N+](=O)[O-])c1)c1nnc2n1CCCCC2,32.2% (active)
13,CN(C)N(C)C(=O)C(O)(c1ccccc1)c1ccccc1,-0.9% (inactive)
14,CCCCN(C(=O)c1ccc2ccccc2c1)c1c(N)n(CCCC)c(=O)[nH]c1=O,-0.4% (inactive)
15,CN(C)c1ccnc(Oc2ccc(F)cc2)c1C#N,1.8% (inactive)
16,O=C(c1cccs1)N1C[C@H](n2cc(C3CC3)nn2)[C@@H](O)C[C@@H]1c1ccccc1,-0.3% (inactive)
17,O=C(NCc1ccccc1)C1=C[C@@H](c2ccccc2)C[C@@H](OCCCCO)O1,-2.5% (inactive)
18,COc1cccc(OC)c1C(=O)Nc1ccc(Cc2ccncc2)cc1,0.6% (inactive)
19,COc1ccc(-c2cc(C(F)(F)F)n3nc(C(=O)N4CCOCC4)c(Cl)c3n2)cc1,3.2% (inactive)
